Over roughly 25,000 sequences, “ln(normalized median fluorescence intensity)” has its median near 7.1; the highest 2% begin near 10. For the sample, the highest values were picked, then their nearest neighbours and some sequences at random.

From the supplement of paper PMC11417369 come the findings set out here.

In this experiment the test system is PfSIP2 AP2 domain 1 (GST-tagged). Kind of experiment: gcPBM binding intensity (ln(normalized median fluorescence intensity)); higher = stronger DNA binding. Summed up:
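In this array assay, P. falciparum DNA-binding domains with a GST tag, expressed in E. coli, were applied for 1 h to primer-extended double-stranded 36-bp intergenic genomic probes and negative controls on an Agilent 4 × 180k array. Bound protein was visualised with Alexa488 anti-GST antibody at 488 nm. Binding intensity is the highest Masliner-normalised natural-log median intensity across replicate spots of either probe orientation.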
On to AAAAAAAAAATACAGGTGCAATAAGAAAAAAATGGT, for which the “gcPBM binding intensity (ln)” value was 10.2.
On to TAAAATAATATTTATGTGCACATATAATTATTAATT, for which the “gcPBM binding intensity (ln)” value worked out at 8.71.
With “AAAAAATAAATAAATACACACACACTAATATATATA [CACACA_site8488]”, the “gcPBM binding intensity (ln)” value stood at 7.67.
To “AGTCATATAAATAGTAGTACTGTGTGTGAAGAAAAA [XGTACX_site5056]” belongs 7.42; to “TTTTAATTTATTTATGCACACATATATAATTACACA [CACACA_site8126]”, 7.52.
With “TTTTCTCTAAAAAGGTGTACAACTAATAATGCACTG [XGTACX_site6074]” the figure was 9.09; with “ATTTTTTTTTTTTTTTTTTGGTTTTCTTTAGGAGTT [CACACA_negctrl_site1258]”, 6.9; with “AATTATATGAAATAAACACACATATGCAATATTGCA [CACACA_site6988]”, 6.98.
As to “TAATATAATCTGAGTGCACACAAATAAATAAACATA [CACACA_site8032]”, the “gcPBM binding intensity (ln)” value came to 10.3.
Turning to “TGCAAAAAATTCCACACACACACACGCATATAAATA [CACACA_site6696]”, the “gcPBM binding intensity (ln)” value was found to be 7.27.
To “ATATATATTATATGCACACTAATAAGACTATTTAAA [CACACA_site3554]” belongs 9.68.
To “TCTTTTTTTTTTTTTTTTTTTTTTTATTTATTCATA [CACACA_negctrl_site1827]” belongs 6.85; to “CACGCGCACCAACACACACACACACCCATATATATA [CACACA_site2204]”, 10.6.
To “TGTTTTGTTGTGTATTGTACTAATATAAATATATAA [XGTACX_site1852]” belongs 7.41; to AAAAAAAATTATGAAGTGCATTAGTGAATTTGATTG, 9.16.
“ATCATATGTATGCATACACACAAAAAGTTATTTATA [CACACA_site6325]”: the “gcPBM binding intensity (ln)” value is 7.06.
For “TCTTTGTATATATGTTCATTTGTAATATATATTCAT [TGCATGCA_negctrl_site467]”, the “gcPBM binding intensity (ln)” value was 7.18.
To “AAAAAAATAAGGTGCACACAAAAAAAAAAAAAAAAA [CACACA_site812]” belongs 12.4.
Regarding ATATATTTTTGTAGTGTGCACGTTTATATGGTGAAA, the “gcPBM binding intensity (ln)” value amounted to 10.3.
For the sequence TTTGAAAAGTATGAGGTGCAAAAAATGTAATGAAAT, the “gcPBM binding intensity (ln)” value amounted to 10.2.
TTCTATTTTTTAAAAGTGCATATTATAAATATATAT: the “gcPBM binding intensity (ln)” value worked out at 9.04.
To “TATACATATATTATATGTACATATATATATAATATA [XGTACX_site2942]” belongs 7.26.
To “GCTGAAAGGATAAAGGTGCATATTTTTTAAAAAATT [GTGCAC_site9487]” belongs 11.2; to “CACACAGGTAAAAAGGTGCAGTTGAAATATTCCTCA [GTGCAC_site9730]”, 11.1.
With “AACATTATTTTGTGTACACATTCGGTTATATTATAT [CACACA_site5628]”, the “gcPBM binding intensity (ln)” value amounted to 7.31.
With “ATTAAATGCACATATACACACACCCAATTTTAAGTT [CACACA_site3049]” the figure was 7.4.
For the sequence “CGCGCCCAGAAACACACACACACACCGATATATATA [CACACA_site5250]”, the “gcPBM binding intensity (ln)” value turned out to be 7.62.
With “AAAACATAAATACATACACACATAATATATATTAAT [CACACA_site109]” the figure was 7.06.
To “GACAATATTAAAACATGTACATGCATTTTATGAATA [XGTACX_site553]” belongs 7.05.
With “TTTTTTTGTTTTGTTTTTTTTTTTTTTTTTTTTTTG [CACACA_negctrl_site570]” the figure was 6.76; with “ACAAATATGAGAAATTGTACATATAATAAAATAGTA [XGTACX_site2573]”, 6.93.
Take “TACATATATTTTTATACATGCATAACTTAGGACTTT [TGCATGCA_site113]”: the “gcPBM binding intensity (ln)” value came to 7.07.
With “TTTTTTATAAATCAAATGAAAAATAAACTATTCAGA [CACACA_negctrl_site1568]” the figure was 6.59.
As to “TTATTTTTAATATCGGTGCAACAAAAAGGAAAAGAT [GTGCAC_site9482]”, the “gcPBM binding intensity (ln)” value worked out at 9.64.
With “TCCCTGATGTTATTTAATATACCATAAAAAAAAAAA [CACACA_negctrl_site1472]” the figure was 7.22; with “TAATAAAAAAAGTGCACACACATAATATTTATATAT [CACACA_site7548]”, 10.7.
With “ACGACATATGGATGATGTACTATCTTTATTATACAT [XGTACX_site6857]” the figure was 6.89; with “CACCCTTTACACAAGGTGCATACTTTATTATATTTT [GTGCAC_site9778]”, 10.6.
With TTTTAAGGTGTGAAGGTGCAAAAAGGTAAATAGGAA the figure was 10.8; with “TATATAACATATAACACACATACTTAGTATTACATA [CACACA_site3099]”, 7.
With “TTTTTTTTTTTTTTTTTTTTTTTTTTATGATATATA [GTGCAC_negctrl_site365]”, the “gcPBM binding intensity (ln)” value was determined as 6.82.
With “AAAAAAAAAAGAAACACACACATTTGTCTATAATAT [CACACA_site7063]” the figure was 6.8; with “CATATATATTTGTTCACACACACACTAGAAAAAAAA [CACACA_site5380]”, 7.29.
To “ACCCATTGCTCACGTGCACACATAGAAAAATAATTC [CACACA_site4389]” belongs 10.1; to “AAAATACATGGACACACACACACACCGATATATATA [CACACA_site5885]”, 7.4; to “TCATATTTCCATAGGAGTACATAAAAAAAATAATAT [XGTACX_site7601]”, 7.06.
